Compound activity as filed in PubChem.
Compounds with a hit are over-represented: about 12% of the library has one in this group of screens.
G9a inh: blocks human histone lysine methyltransferase G9a. Potency, µM (series often up to 102 µM), for the others: at the top dose activity, negative = inhibition, usual class: inhibitors. G9a H3K9 monomethylation, AlphaScreen, 2 h. Q96KQ7. 8.8% of 350,000 active; note: % is set by controls: 0 for no effect and ±100 for the full control effect; nearly all actives have a fitted effect of over 75% in size
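Step 1: enzyme (final 20 nM) with compound, 15 min RT. Step 2: substrate peptide 500 nM and SAM 20 uM, 2 h RT. Step 3: anti-H3K9me1 antibody and AlphaScreen beads, 10 min, then plate read.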
HP1b binding inh: inhibitors of HP1-beta chromodomain binding to methylated histone tails | P83916 | AlphaScreen HP1-beta / biotin-H3K9me3 peptide binding | Potency, µM (doses to about 114 µM), inactives show top-dose activity change, negative = inhibition, most hits filed as inhibitors | 0.56% of 390,000 active; note: nearly all actives have a fitted effect of over 70% in size
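AlphaScreen: HP1-beta (50 nM) preformed 30 min with biotin-H3(1-18)K9me3 peptide (50 nM) in PBS pH 7.4, 0.01% Tween-20. Compound added for 30 min at RT, then streptavidin donor/nickel chelate acceptor beads (10 ug/mL) for 30 min.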
L3MBTL1 block: L3MBTL1 (human) inhibition; Q9Y468; AlphaScreen L3MBTL1–H3K9me1 peptide binding; Potency, µM (doses to about 57.1 µM), without a hit: at the top dose activity, negative = inhibition, most hits filed as inhibitors; 0.66% of 230,000 active; AID 485360; note: % is set by controls: 0 for no effect and ±100 for the full control effect; nearly all actives have a fitted effect of over 60% in size
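AlphaScreen assay: L3MBTL1 (50 nM final) was preincubated 30 min at room temperature with biotinylated H3(1-15)K9me1 peptide (75 nM final), then 30 min with library compounds; streptavidin donor and nickel chelate acceptor beads (10 ug/mL final) added, 30 min dark.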
BAZ2B inh: inhibitors of human BAZ2B bromodomain. 4.4% of 360,000 active. AlphaScreen BAZ2B-H3K14Ac peptide displacement. Potency, µM (doses to about 114 µM), for inactives: at the top dose activity change, negative = inhibition, actives largely listed as inhibitors. AID 504333; note: % is set by controls: 0 for no effect and ±100 for the full control effect; nearly all actives have a fitted effect of over 60% in size
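In this displacement format the biotinylated H3(5-23) peptide acetylated at Lys14 serves as ligand at 50 nM, with BAZ2B at 50 nM in PBS pH 7.4 containing 0.01% Tween-20. Donor and acceptor beads are 10 ug/mL final.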
JMJD2A Tudor inh: inhibitors of human JMJD2A Tudor domain; O75164; AlphaScreen JMJD2A-Tudor / H3K4me3 peptide binding; Potency, µM (series often up to 114 µM), for the others: top-dose activity change, negative = inhibition, actives largely listed as inhibitors; 4.4% of 390,000 active; note: % is set by controls: 0 for no effect and ±100 for the full control effect; nearly all actives have a fitted effect of over 50% in size
Sfp PPTase inh: inhibitors of Bacillus subtilis Sfp phosphopantetheinyl transferase; Biochemical Sfp PPTase activity, qHTS; Potency, µM, inactives show largest response in the series, negative = inhibition, usual class: inhibitors; Q9F4F7; 3.5% of 310,000 active;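 note: the enzyme is Sfp with the accession as filed and its product quenches rhodamine fluorescence; 0% = enzyme reaction without inhibitor and -100% = no enzyme wells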
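Compounds were incubated with enzyme (final 15 nM) for 15 min at room temperature before substrate addition started the reaction. Fluorescence at 525 nm excitation, 598 nm emission was recorded immediately and after 30 minutes.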
* marks the source's active call; other numbers are inactive results; ? = inconclusive; nt = not tested or not shown; ! = not active in a repeat; [ ] = another dose, or the depositor's remark. Calls come from the whole dose curve; as a rule, active = well fitted curve in the direction sought with a large enough effect; inconclusive = small, poorly fitted or top-dose-only effect, or another doubt; inactive = no such curve, though single readings can be large; an effect the other way counts as inactive or inconclusive. Potency is the fitted concentration of half-maximal effect.

SMILES	G9a inh	HP1b binding inh	L3MBTL1 block	BAZ2B inh	JMJD2A Tudor inh	Sfp PPTase inh
C[N+](C)(C)CCOP(=O)(O)OP(=O)([O-])OC[C@H]1O[C@@H](n2ccc(N)nc2=O)[C@H](O)[C@@H]1O	10µM*!	28%	-4%	-5%	-5%	12%
O=C(N/N=C/c1ccccn1)c1ccc(NC(=O)c2cccc([N+](=O)[O-])c2)cc1	?	48%	46%	11%	-2%[11.4 µM]	7%
Cc1ccc(NC(=O)CCSCCc2ccccn2)cc1	-32%	24%	nt	6%	-15%	-3%
CCCCNC(=S)NC(=O)c1ccc([N+](=O)[O-])cc1	nt	-30%	-16%	50µM*	?	8%
N#Cc1c(SCc2ccccc2)sc(C(=O)c2ccccc2)c1N	11µM*	32%	nt	-1%	-4%	?
CCCCOC(OCCCC)[C@H](O)CSc1ccc2ccccc2c1	nt	nt	nt	nt	nt	15%
COCCCNCCOc1ccc(C)cc1[N+](=O)[O-]	14µM*	?	9%	?	1µM*	-13%
Cc1nc2c(cc(Oc3ccc(S(=O)(=O)N4CCOCC4)cn3)c3ccsc32)s1	71µM*	23%	-9%	1%	-17%	?
CCc1nc2ccc(C(=O)NCc3ccc(N(C)C)cc3)cc2nc1CC	3.5µM*	2%	nt	?	-33%	nt
CCCCn1c(N)c(N(CCOC)C(=O)CSc2n[nH]c(-c3ccc(OC)cc3)n2)c(=O)[nH]c1=O	?	42%	nt	-16%	-8%	20%
COc1ccccc1OCC(=O)Nc1ccc(S(=O)(=O)N2CCOCC2)cc1	79µM*	-12%	nt	-3%	-24%	-3%
CCCC(=O)Nc1nnc2n1CCS2	?	-2%[57 µM]	nt	-11%	79µM*	nt
COC(=O)NCC(c1cccnc1)N1CCOCC1 (stereo not drawn)	?	55%	-2%	-2%	2%	8%
O=C(COc1ccc(Cl)cc1)NCC(c1ccco1)S(=O)(=O)c1ccc(F)cc1 (stereo not drawn)	-2%[59 µM]	9%	nt	-19%	-20%	nt
CC(C)CC(=O)Nc1ccc2nc(SCC(=O)N3CCOCC3)sc2c1	-37%[59 µM]	39%	nt	-6%	-8%	nt
c1cc(C(c2nnnn2C2CCCC2)N2CCOCC2)ccn1 (stereo not drawn)	-40%[12.7 µM]	30%	-4%[11.4 µM]	10%	-10%	-21%
O=C(CSc1nc(C(F)(F)F)cc(=O)[nH]1)Nc1cccc2ccccc12	-30%	12%	5%	9%	-6%	nt
OC[C@H]1OC(O)[C@H](O)[C@@H](O)[C@@H]1O (stereo partly drawn)	nt	nt	nt	nt	nt	13%
CCOC(=O)C1CCCN(C(=O)c2sc3nc(-c4ccc(OC)cc4)cn3c2C)C1 (stereo not drawn)	40µM*	25%	-21%	?	-28%	-4%
CC(=O)Nc1cccc(OCC(=O)Nc2sccc2C(N)=O)c1	-3%	28%	?	-14%	-18%	3%
Cc1cccc(CN2C(=O)/C(=C\c3ccc(C(=O)NCCN4CCOCC4)cc3)Sc3ccccc32)c1	nt	9%	nt	?	?	?
CC(C)OCCCN(CC(O)c1ccccc1)CC(O)c1ccccc1 (stereo not drawn)	7.9µM*	?	1%	?	5.6µM*	-4%
Cc1ccc(NC(=O)c2ccco2)c(NC(=O)c2ccccc2C)c1	16%	32%	nt	-2%	50µM*	14%
CCSc1ncc(Cl)c(C(=O)N2CCN(c3ccc(OC)cc3)CC2)n1	14µM*	-18%	nt	?	?	nt
CC(=O)Oc1ccc2nonc2c1OC(C)=O	nt	20µM*	nt	nt	?	nt
SMILES	G9a inh	HP1b binding inh	L3MBTL1 block	BAZ2B inh	JMJD2A Tudor inh	Sfp PPTase inh
Nc1ccc(C(=O)N2CCN(S(=O)(=O)c3ccc(Br)cc3)CC2)cc1[N+](=O)[O-]	45µM*	-2%	-16%	-9%	?	nt
Cc1ccc(C(=O)O)cc1NC(=O)CCc1ccccc1	5%	-6%	1%[11.4 µM]	-28%	?	19%
O=C1OC2(c3ccccc31)c1ccccc1-c1ccccc12	nt	29%	nt	nt	-5%	nt
CC1CCC2=C1C[C@H](C(C)(C)O)CC[C@@H]2C (stereo partly drawn)	nt	nt	nt	nt	nt	1%
O=C(N/N=C/c1ccc(F)cc1)c1ccccc1	12%	44%	nt	-5%	-11%	7%
Clc1ccc(/C=N/c2c(-c3ccc(Cl)cc3)nc3n2CCS3)cc1	35µM*	-31%	0%	?	?	9%
S=c1[nH]nc(-c2cc(-c3ccccc3)n[nH]2)n1/N=C/c1cccs1	1.6µM*	10%	-17%	-27%	?	4%
COC(=O)c1ccc(CSc2nc3c([nH]c4ccccc43)c(=O)n2-c2ccc(F)cc2)o1	21%[59 µM]	24%[57 µM]	nt	4%	-10%	nt
COc1ccc(N2CCN(S(=O)(=O)c3cc(C)ccc3OC)CC2)cc1	?	?	-9%[11.4 µM]	45µM*	?	-3%
CCOC(=O)c1sc(=S)sc1SCc1cccc(C(F)(F)F)c1	32µM*	-16%	nt	-35%	-28%	-7%
Cc1cc(C)n(CCO)c(=O)n1	-7%[59 µM]	15%	nt	?	?	9%
CCOc1ccccc1-n1cc2c(c1-c1ccc(OC)cc1)c(=O)n(C)c(=O)n2C	?	7%	nt	-24%	-30%	nt
CCN(C(=O)CSc1nnc(NCCOC)s1)c1c(N)n(Cc2ccccc2)c(=O)[nH]c1=O	nt	45%	nt	nt	-10%	nt
